AMA1 RON2 block = qHTS for Inhibitors of AMA1-RON; Towards Development of Antimalarial Drug Lead: Primary Screen | AID 720542, 2013 | AlphaScreen AMA1-biotinylated RON2 peptide binding | Potency, µM (titrated, usually from 58.2 µM), actives largely listed as inhibitors | Plasmodium falciparum AMA1 (3D7) - RON2 peptide interaction | 360,000 tested, 0.2% active; note: nearly all actives have a fitted effect of over 45% in size
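AMA1 (3D7) with his tag at 25 nM final met compounds first, then biotinylated RON2 peptide at 25 nM; detection used donor plus acceptor beads, 10 µg/mL apiece, read by AlphaScreen after 30 min at room temperature.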
Pf growth 96h = Primary qHTS for delayed death inhibitors of the malarial parasite plastid, 96 hour incubation. 320,000 tested, 6.9% active. P. falciparum luciferase reporter growth, 96 h. Potency, µM (top dose mostly 28.7 µM), hits mostly inhibitors
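Plates of compound plus infected erythrocytes (2% hematocrit, 0.05% parasitemia final) incubate 96 hours, 37 C, 5% CO2. Detection reagent added; reduced luminescence from the parasites' luciferase reporter flags inhibition.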
Pf growth 48h = Primary qHTS for delayed death inhibitors of the malarial parasite plastid, 48 hour incubation; Potency, µM (titrated, usually from 28.7 µM), most hits filed as inhibitors; P. falciparum luciferase growth in erythrocytes, 48 h; AID 504832, 2011; 310,000 tested, 5.9% active
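Parasite viability was followed by luminescence of a genomically integrated firefly luciferase. Cultures held 0.1% parasitemia at 2% hematocrit (final), incubated under 5% CO2 at 37 C.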
SARS PLpro yeast = qHTS of Yeast-based Assay for SARS-CoV PLP; S. cerevisiae expressing SARS-CoV PLpro, growth rescue; Potency, µM (titrated, usually from 32.9 µM), most hits filed as activators; 330,000 tested, 0.19% active; calls by dose curve; note: nearly all actives have a fitted effect of over 55% in size
Large screens that a line does not name were inactive. This is a sample that favours compounds with a hit; in the whole collection about 9.4% have one here. Unless noted, calls come from the whole dose curve; as a rule, active = well fitted curve in the direction sought with a large enough effect; inconclusive = small, poorly fitted or top-dose-only effect, or another doubt; inactive = no such curve, though single readings can be large; an effect the other way counts as inactive or inconclusive.

O=c1[nH]c(=S)[nH]c(O)c1/C=C1/C=c2ccccc2=N1	none
COc1ccc(-c2csc(NC(=O)CN3C(=O)NC4(CCCC4)C3=O)n2)cc1OC	none
CC(C)N(CCCNC(=O)C1CCN(C(=O)c2cc3sccc3n2C)CC1)Cc1ccccc1	Pf growth 96h 11.7µM, Pf growth 48h inconclusive
COc1ccc(S(=O)(=O)N2CCN(CCOc3ccccc3Cl)CC2)cc1OC	Pf growth 96h inconclusive, Pf growth 48h inconclusive
Cc1ccccc1Cc1c(C)nc2c(C(=O)NCc3ccc4c(c3)OCO4)cnn2c1C	Pf growth 96h inconclusive, Pf growth 48h inconclusive
O=C(CN1C(=O)c2ccccc2S1(=O)=O)c1ccc2c(c1)OCCCO2	Pf growth 96h 1.5µM, Pf growth 48h inconclusive
CC(=O)Cc1nsc(Nc2ccc(F)cc2)n1	Pf growth 96h 10.4µM
CN(Cc1ccccc1)Cc1nc2c(c(=O)n(C)c(=O)n2C)n1CCCc1ccccc1	Pf growth 96h 10µM
NNC(=O)c1oc2nc(-c3ccco3)cc(-c3ccco3)c2c1N	Pf growth 96h inconclusive, Pf growth 48h inconclusive
CCN(Cc1ccccc1)C(=O)c1c[nH]c2ccc(S(=O)(=O)N(C)CCC#N)cc2c1=O	none
CC(=O)c1cccc(NCC(=O)Nc2cccc(S(=O)(=O)N3CCCCC3)c2)c1	Pf growth 96h inconclusive, Pf growth 48h inconclusive (no result: SARS PLpro yeast)
Cc1cc(=S)nc(-c2ccccn2)[nH]1	Pf growth 96h 3.7µM, Pf growth 48h 10µM, SARS PLpro yeast inconclusive
COCc1[nH]nc2c1C(c1ccsc1)C(C#N)=C(N)O2 (stereo unspecified)	Pf growth 96h inconclusive
COc1cccc(NC(=O)Nc2nnc(Cc3ccccc3)s2)c1	Pf growth 96h inconclusive
Cc1cc(C)cc(NC2=NC3(CCCCC3)N=C(N)N2)c1	Pf growth 96h 1µM (no result: Pf growth 48h)
CC(C)c1ccc(/C=c2\sc3nc(-c4ccncc4)nn3c2=O)cc1	Pf growth 96h 4.1µM
O=C(c1cc2ccccc2oc1=O)N1CCCCCCC1	none
O=C(O)c1ccc(/C=N/NC(=O)c2ccc(CN3c4cccc5cccc(c45)S3(=O)=O)cc2)cc1	Pf growth 96h inconclusive
CC(C)C[C@H]1CN=C(Nc2ccccc2)N1CCCC1CCCCC1	Pf growth 96h inconclusive, Pf growth 48h inconclusive
Cc1ccc(S(=O)(=O)CC(O)CN2CCCC2=O)cc1 (stereo unspecified)	none
Cc1ccc2c(Cl)cc(Cl)c(OCC(=O)NC(=O)NCc3ccco3)c2n1	Pf growth 96h inconclusive, Pf growth 48h 2.33µM
O=C(Cc1ccc(F)cc1)Nc1ccc(S(=O)(=O)N2CCCC2)cc1	Pf growth 96h inconclusive
COc1cccc(C(=O)Nc2nc(C)cs2)c1	none
Cc1ccc(C)c(OCC(=O)N(C)CC(=O)Nc2ccc(Cl)c(C(F)(F)F)c2)c1	Pf growth 96h inconclusive, Pf growth 48h 11.7µM
CCc1c(C)nc2c(C#N)c[nH]n2c1=O	Pf growth 96h 0.522µM
COc1ccc(Cl)cc1NC(=O)CN(C)C(=O)Cc1ccc2c(c1)CCC2	Pf growth 48h inconclusive
O=C(CSc1ccc2nc(-c3ccccc3)cn2n1)NCC1CCCO1 (stereo unspecified)	Pf growth 96h 5.2µM
CCOc1cc(NC(=S)NCC2CCCO2)c(OCC)cc1NC(=O)c1cccc(C)c1 (stereo unspecified)	Pf growth 96h 11.7µM, Pf growth 48h inconclusive
CC1(C)CC(=O)C2=C(C1)N(CCN1CCOCC1)C1=C(C(=O)CC(C)(C)C1)C2c1cccc(F)c1	Pf growth 48h 12µM
CCOC(=O)C(=CNCC(=O)OC)C(=O)OCC	SARS PLpro yeast inconclusive
CCOC(=O)CNC(=O)c1cnc(Nc2ccccc2OC)c2ccccc12	Pf growth 96h inconclusive, Pf growth 48h inconclusive
CC(C)(C)N1C(=O)Cc2c1nc(N)c1c(N)nc(N3CCCCC3CO)c(C#N)c21 (stereo unspecified)	Pf growth 96h 5.86µM, Pf growth 48h inconclusive
COc1ccc(OC)c(CN2CCN(C(=O)c3cc4ccccc4cc3O)CC2)c1	AMA1 RON2 block inconclusive, Pf growth 96h 2.33µM, Pf growth 48h 4.65µM
O=S(=O)(c1ccc(Cl)cc1)N1CCC2(CC1)OCCN2S(=O)(=O)c1cccs1	Pf growth 96h inconclusive, Pf growth 48h 13.1µM
COc1ccc(-c2c[n+]3c(n2-c2ccc(C)cc2)CCCCC3)cc1	Pf growth 96h 0.294µM, Pf growth 48h 0.928µM
O=C(NCc1n[nH]c(=S)n1-c1ccc(Cl)c(Cl)c1)c1ccco1	Pf growth 96h 15µM, Pf growth 48h inconclusive
O=C(CC1C(=O)NCCN1Cc1ccoc1)NCCc1ccc(Cl)cc1 (stereo unspecified)	Pf growth 96h inconclusive
CN1C2C=C3C(C#N)=C(N)C(C#N)(C#N)[C@H](c4c(F)cccc4F)[C@H]3C1CC2 (stereo partly specified)	Pf growth 96h inconclusive, Pf growth 48h inconclusive
COc1ccc(C(=O)c2coc3ccc(O)c(CN4CCCCC4)c23)cc1	Pf growth 48h 7.4µM
Cc1ccc(C(=O)Nc2ccc3c(c2)OCO3)o1	none
O=C(NC1CC1)c1cc(-c2ccc(Br)cc2)nc2ccccc12	Pf growth 96h inconclusive, Pf growth 48h inconclusive
Cc1nc(SCC(=O)c2ccc(Cl)cc2)c([N+](=O)[O-])[nH]1	none
COc1ccc(CCNC(=O)c2ccc3c(c2)N(Cc2ccccc2)CCS3)cc1OC	Pf growth 96h inconclusive
COc1ccc(-c2noc(C3CCCN(S(=O)(=O)c4cccc(Cl)c4C)C3)n2)cc1OC (stereo unspecified)	Pf growth 96h inconclusive, Pf growth 48h 13µM
O=C(CCCCCn1c(=S)[nH]c2ccc(N3CCOCC3)cc2c1=O)NCc1ccc(Cl)cc1	Pf growth 48h 8.28µM
CCOC(=O)c1c(NC(=O)CC)sc(C(=O)N2CCCCC2)c1C	Pf growth 96h 13.1µM (no result: Pf growth 48h)
Nc1c2c(nc3ccc(Br)cc13)N(C1CCCCC1)CC2	Pf growth 96h 10µM, Pf growth 48h inconclusive (no result: AMA1 RON2 block)
COc1cc2c(cc1OC)C(c1cc3ccccc3oc1=O)=NC(C)(C)C2	Pf growth 48h 8.3µM
CCc1ccc(-c2cc(C)no2)cc1S(=O)(=O)Nc1cc(C)on1	Pf growth 96h inconclusive
CCn1c(=O)c2cc(C(=O)N(C)c3cc(C)ccc3OC)sc2c2ccccc21	Pf growth 96h inconclusive, Pf growth 48h 13.1µM
Cn1c(SCC(=O)N2CCN(Cc3ccccc3)CC2)nnc1-c1ccncc1	Pf growth 96h 2.9µM

Screens from PubChem.
